Where “and” joins values, the source holds several entries; their conditions need not be identical. Equal values may be shown once. Inconclusive results are not listed. Values without a mark were called inactive. Calls of active or inactive are those of the source. The call rests on the fitted dose curve; in most records, active means well fitted curve in the direction sought with a large enough effect; inconclusive means small, poorly fitted or top-dose-only effect, or another doubt; inactive means no such curve, though single readings can be large; an effect the other way counts as inactive or inconclusive.

This is an account of results in PubChem BioAssay (NCATS).

Experiment [1] is described as follows: Viability qHTS for spleen associated tyrosine kinase inhibitor (SYKi) naive MV4-11 cells (AID 1963823). Further: nearly all actives have a fitted effect of over 40% in size. As to conditions: MV4-11 AML viability, CellTiter-Glo luminescence, 72 h; series mostly up to 45 µM. Put shortly: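 SYKi-naive MV4-11 AML cells, 500 per well, were exposed to library compounds for 72 hr at 37 C, 5% CO2. Viability was then read by CellTiter-Glo luminescence after 10 min at room temperature.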
(Quantitative high-throughput screening tests each substance at several concentrations.)

Experiment [2] in a line: Viability qHTS for spleen associated tyrosine kinase inhibitor (SYKi) drug resistant MV4-11 cells (AID 1963824). Further: nearly all actives have a fitted effect of over 35% in size. Particulars: SYKi-resistant MV4-11 viability, CellTiter-Glo, 72 h; series mostly up to 45 µM. In short, it runs like this: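 SYK inhibitor-resistant MV4-11 AML cells, 500 per well, added to predispensed compounds and incubated 72 hr at 37 C, 5% CO2. Viability measured by CellTiter-Glo luminescence after 10 min at room temperature.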

The nature of experiment [3]: Cellular viability qHTS for adrenocortical cancer (ACC) cell line SW-13 (AID 1963989). Further: nearly all actives have a fitted effect of over 65% in size.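 On activity (max response): cells grown in serum-free medium with ITS supplement; on the % scale 0 is the no-effect control and ±100 the full control effect.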 As to conditions: SW-13 ACC cells viability, CellTiter-Glo, 48 h; activity (max response): active compounds read low. In short, it runs like this:
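Luminescent ATP read-out (CellTiter-Glo, 20 min at room temperature) measured metabolically competent SW-13 cells after 48 h compound treatment. Final concentrations spanned up to 46 uM; bortezomib served as positive control.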

Experiment [4] is described as follows: Quantitative highthroughput screen to assess conditional lethalithy of SEM cells grown in Human Plasma-Like Medium with dialyzed fetal bovine serum (HPLM+ds) (AID 1963882). Further: nearly all actives have a fitted effect of over 35% in size. As to conditions: SEM B-ALL cells in HPLM+ds, CellTiter-Glo viability, 48 h; series mostly up to 45.8 µM. In short, it runs like this: (§1)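 Each medium arm—HPLM with 10% dialyzed FBS, or RPMI1640 with 5 mM glucose and 10% untreated or dialyzed FBS—was screened against an 11-point, 3-fold compound titration for 48 h at 37 °C, with CellTiter-Glo luminescence as endpoint.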

Experiment [5] in a line: Cellular viability qHTS for adrenocortical cancer (ACC) cell line NCI-H295R (AID 1963990). Further: nearly all actives have a fitted effect of over 60% in size. Particulars: CellTiter-Glo ATP luminescence, 48 h; series mostly up to 46.1 µM. Put shortly:
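IC50 and maximal efficacy derive from four-parameter logistic modelling of titration curves, with reads scaled between DMSO-only wells (0%) and doxorubicin hydrochloride (100% inhibition). Compounds spanned up to 46 uM over 48 h.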

A short description of experiment [6]: Quantitative highthroughput screen to assess conditional lethalithy of P12 Ichikawa cells grown in RPMI1640 with dialyzed fetal bovine serum (RPMI+ds) (AID 1963880). Further: nearly all actives have a fitted effect of over 35% in size. As to conditions: ATP luminescence, 48 h; Potency: P12-Ichikawa viability; series mostly up to 45.8 µM. In short, it runs like this: as §1
Experiment [7] in a line: Quantitative highthroughput screen to assess conditional lethalithy of SEM cells grown in RPMI1640 with dialyzed fetal bovine serum (RPMI+ds) (AID 1963884). Further: nearly all actives have a fitted effect of over 35% in size. As to conditions: SEM B-ALL cells, RPMI+dialyzed FBS, CellTiter-Glo viability, 48 h; series mostly up to 45.8 µM. In short, it runs like this: as §1
A short description of experiment [8]: Quantitative highthroughput screen to assess conditional lethalithy of SEM cells grown in RPMI1640 with unreated serum (RPMI+s) (AID 1963883). Further: nearly all actives have a fitted effect of over 35% in size. Particulars: SEM B-ALL cells, CellTiter-Glo viability, 48 h; series mostly up to 45.8 µM. Put shortly: as §1
Experiment [9] is described as follows: Quantitative highthroughput screen to assess conditional lethalithy of P12 Ichikawa cells grown in RPMI1640 with untreated serum (RPMI+s) (AID 1963881). Further: nearly all actives have a fitted effect of over 35% in size. Particulars: ATP luminescence, 48 h; Potency: viability; series mostly up to 45.8 µM. Put shortly:
as §1
Potency means the concentration at half of the fitted maximal effect.

Consider `CNS(=O)(=O)c1ccc2c(c1)/C(=C/c1[nH]c3c(c1CCCN1CCN(C)CC1)CCCC3)C(=O)N2`, for which the values for the Potency in [1], in [2] and in experiment [3] were 0.186 µM (active), 332 nM (active) and 28.2 µM (active), respectively.

As to `COc1cc(C(=O)N2CCC(N3CCN(C)CC3)CC2)ccc1Nc1ncc2c(n1)N(C)c1ccccc1C(=O)N2C`, the Potency in [1] was 461 nM (active) and 1.32 µM (active); in experiment [2], 651 nM (active) and 1.18 µM (active); in experiment [4], 3.72 µM (active); in experiment [5], 12.6 µM (active).

With `C[C@@H]1CC(=O)NN=C1c1ccc(NN=C(C#N)C#N)cc1`, the Potency in experiment [1] was 13.3 µM (active); in experiment [2], 15000 nM (active); in experiment [6], 26.4 µM (active); in experiment [4], 18.7 µM (active); in [7], 16.6 µM (active). Besides, the activity (max response) in experiment [3] is -17.4% and 2.94% and -32.7%. For the same molecule, the Potency result in [5] was “inactive”.

For the molecule `Oc1ccc(C2CCN(c3ccnc4ccccc34)CC2)cc1O`, the Potency is 2.09 µM (active) in experiment [1], 1860 nM (active) in [2] and 11.8 µM (active) in [8]. Also, in [5], the Potency result was “inactive”.

With `Cc1ccc(C(N)=O)cc1Nc1nccc(-c2cn(C(C)C)c3cnccc23)n1`, the Potency in experiment [1] was 0.0231 µM (active); in [2] it was 51.7 nM (active); in experiment [8], 3.72 µM (active); in [7], 2.09 µM (active); in [3], 8.91 µM (active); in experiment [5], 12.6 µM (active).

As to `CN1C(=O)[C@@H](NC(=O)c2n[nH]c(Cc3ccccc3)n2)COc2ccccc21`, the Potency entry in experiment [1] and in [2] was “inactive” in each case. In addition, in experiment [3], the activity (max response) is 8.85%.

For the molecule `Cn1c2ccccc2c2c3c(c4c5ccccc5n(CCC#N)c4c21)CNC3=O`, the Potency is 0.0651 µM (active) in [1]; 259 nM (active) in experiment [2]; 0.372 µM (active) in experiment [4]; 0.526 µM (active) in experiment [8]; 0.418 µM (active) in [7]; 3.55 µM (active) in experiment [5].

Turning to `O=C(NCCCNC(=O)c1ccc[nH]c1=O)c1cc(-c2ccccc2)on1`, the Potency in experiment [1] is 4.68 µM (active); in [2] it was 4680 nM (active); in experiment [3], 22.4 µM (active).

With `Cn1c(=O)c(F)c(Nc2ccc(I)cc2F)c2c(=O)n(C[C@@H](O)CO)cnc21`, the Potency in experiment [1] was 0.0332 µM (active); in experiment [2], 23.5 nM (active); in experiment [8], 6.62 µM (active); in [7], 2.09 µM (active).

For the molecule `CCCC1OC2C[C@@H]3[C@H]4CCC5=CC(=O)C=C[C@]5(C)[C@H]4C(O)C[C@]3(C)[C@]2(C(=O)CO)O1` (stereo partly drawn), the Potency is 16.6 µM (active) in [1], 7420 nM (active) in [2], 0.0132 µM (active) in experiment [6] and 0.187 µM (active) in experiment [8]. In experiment [3], the activity (max response) is -12.3%. Further, in experiment [5], the Potency result was “inactive”.

For `Cc1c(NC(=O)OC[C@@H]2COCCN2)cn2ncnc(Nc3ccc4c(cnn4Cc4cccc(F)c4)c3)c12`, the Potency in experiment [1] is 10.3 µM (active) and 13.2 µM (active); in experiment [2] it was 8.2 µM (active) and 11.8 µM (active); in [4], 9.35 µM (active); in experiment [8] it was 9.35 µM (active); in [7] it was 10.5 µM (active); in experiment [3], 15.8 µM (active). In experiment [5], the Potency is 31.6 µM (active).

For the molecule `NC(=NCc1ccccc1)NC(=O)c1nc(Cl)c(N)nc1N`, the Potency in experiment [1] was 3.32 µM (active); in [2], 5250 nM (active); in [7], 14.8 µM (active). Also, the Potency entry in experiment [4] is “inactive”.

For `O=C(NOCC1CC1)c1ccc(F)c(F)c1Nc1ccc(I)cc1Cl`, the Potency is 3.76 µM (active) in experiment [1]; 3.35 µM (active) and 2.91 µM (active) and 2.35 µM (active) in experiment [2]; 2.64 µM (active) in [9]; 7.43 µM (active) in experiment [4]; 10.3 µM (active) and 4.47 µM (active) in experiment [3]; 3.26 µM (active) and 6.31 µM (active) in experiment [5].

Regarding `C=CC(=O)Nc1cccc(Sc2nc(Nc3ccc(N4CCN(C)CC4)cc3)ncc2Cl)c1`, the Potency in experiment [1] is 580 nM (active) and 590 nM (active); in [2], 580 nM (active) and 742 nM (active); in experiment [4], 23.5 µM (active); in [7], 16.6 µM (active); in experiment [3] it was 2 µM (active); in experiment [5], 3.16 µM (active).

With `CCN(CC)CCCCNc1ncc2cc(-c3cc(OC)cc(OC)c3)c(NC(=O)NC(C)(C)C)nc2n1`, the Potency in experiment [1] was 5.8 µM (active) and 8.33 µM (active); in [2] it was 5.8 µM (active) and 9.34 µM (active); in [4] it was 14.8 µM (active); in [8] it was 16.6 µM (active); in experiment [3], 28.2 µM (active); in [5] it was 25.1 µM (active).

With `CCc1nc(C(N)=O)c(Nc2ccc(N3CCC(N4CCN(C)CC4)CC3)c(OC)c2)nc1NC1CCOCC1`, the Potency is 9 nM (active) and 18.6 nM (active) in [1]; 11.4 nM (active) and 26.3 nM (active) in experiment [2]; 0.209 µM (active) in experiment [7]; 2.82 µM (active) in experiment [5].

Take `CN(C[C@@H]1COCCO1)S(=O)(=O)Nc1ccc2ccc3ncc(-c4cnn(C)c4)cc3c(=O)c2c1`: the Potency is 0.296 µM (active) in experiment [1], 461 nM (active) in experiment [2], 0.418 µM (active) in [8] and 0.662 µM (active) in [7].
